# This excerpt belongs to a sample that is enriched for hits.
# BLM inh = blocks DNA unwinding by human BLM helicase; P54132; recombinant BLM DNA unwinding, fluorescence dequenching; Potency, µM (highest dose often 56.1 µM), for the others: top-dose activity change, negative = inhibition, most hits filed as inhibitors; actives 0.2% (n = 350,000);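 also: plate controls were vehicle for no effect and no enzyme for full effect; nearly all actives have a fitted effect of over 35% in size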
# GCN5L2 inh = GCN5L2 (KAT2A) acetyltransferase inhibition. Q92830. AID 504327. Potency, µM (top dose mostly 58.9 µM), inactives show top-dose activity change, negative = inhibition, most hits filed as inhibitors. GCN5L2 HAT assay, ThioGlo1 CoA-SH fluorescence. actives 0.21% (n = 390,000)
#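 Titration-based screen in which CoA formation is detected via maleimide probe ThioGlo1 (50uM) turning fluorescent on thiol reaction; substrates H3(1-25) 75uM and acetyl-CoA 70uM, GCN5L2 20nM, 20 min incubation at room temperature.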
# RECQ1 inh-1 = blocks DNA unwinding by human RECQ1. RECQ1 DNA unwinding, red fluorescence kinetic read. actives 0.54% (n = 240,000). Potency, µM (highest dose often 57.3 µM), for the others: at the top dose activity, negative = inhibition, hits mostly inhibitors;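 also: plate controls were vehicle for no effect and no enzyme for full effect; nearly all actives have a fitted effect of over 30% in size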
#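 RECQ1T1 50 nM; forked duplex (20 bp + 30-nt ss tails) 200 nM, ATP 2 mM final; pH 8.0, 2 mM MgCl2, 2.5 ug/ml poly(dI-dC); 15 min compound preincubation; discontinuous kinetic read over 2 h at RT.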
# APEX1 inh = APE1 (human) endonuclease inhibition; P27695; recombinant APE1, TAMRA/BHQ-2 abasic DNA cleavage fluorescence; Potency, µM (doses to about 65.8 µM), for inactives: at the highest dose activity change, negative = inhibition, most hits filed as inhibitors; actives 0.35% (n = 350,000); AID 2517;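 also: plate controls were vehicle for no effect and reference inhibitor for full effect; nearly all actives have a fitted effect of over 55% in size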
# Target sequence (P27695 whole entry, looked up): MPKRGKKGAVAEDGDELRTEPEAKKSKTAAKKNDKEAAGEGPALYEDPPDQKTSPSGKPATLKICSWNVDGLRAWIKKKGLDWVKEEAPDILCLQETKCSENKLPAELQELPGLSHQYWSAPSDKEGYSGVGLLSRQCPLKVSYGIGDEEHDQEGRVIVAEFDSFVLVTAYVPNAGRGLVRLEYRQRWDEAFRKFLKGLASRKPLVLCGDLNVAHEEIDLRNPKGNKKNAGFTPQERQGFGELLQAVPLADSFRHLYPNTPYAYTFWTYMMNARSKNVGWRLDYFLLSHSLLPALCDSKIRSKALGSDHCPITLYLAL
#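 Compound pre-exposure to 0.75 nM APE1, 15 min at ambient temperature. Reaction initiated with 50 nM TAMRA/BHQ-2 THF substrate, read immediately in kinetic mode, 525 nm excitation, 598 nm emission.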
# KDM4E inh = JMJD2E (human) inhibition; Potency, µM (highest dose often 57.1 µM), without a hit: at the top dose activity change, negative = inhibition, usual class: inhibitors; AID 2147; JMJD2E catalytic domain, FDH-coupled NADH fluorescence (FDH is formaldehyde dehydrogenase); actives 1.6% (n = 230,000); active = well fitted inhibition curve with a large enough effect, not every such curve was filed as active; inconclusive = small, poorly fitted or top-dose-only effect, or another doubt; inactive = no such curve, though single readings can be large or run the other way;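 also: 0% = wells with enzyme and -100% = buffer wells without enzyme; nearly all actives have a fitted effect of over 50% in size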
# TDP1 inh = inhibitors of human tyrosyl-DNA phosphodiesterase TDP1; recombinant TDP1, AlphaScreen DNA substrate cleavage; Potency, µM (doses to about 130 µM), without a hit: at the highest dose activity change, negative = inhibition, hits mostly inhibitors; actives 0.28% (n = 350,000); AID 485290; also: nearly all actives have a fitted effect of over 40% in size
#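 Recombinant E. coli-expressed Tdp1 (1 nM) preincubated with compound 15 min at RT, then 5'-biotin/3'-phosphotyrosine-FITC DNA substrate (15 nM) added for 5 min. AlphaScreen beads (10 ug/ml) added, 10 min RT; tyrosine-FITC cleavage read as signal loss.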
# RECQ1 inh conf = confirmation of human RECQ1 helicase inhibitors; shares compounds with RECQ1 inh-1; RECQ1 helicase DNA unwinding, fluorescence; Potency, µM (series often up to 229 µM), inactives show top-dose activity change, negative = inhibition, usual class: inhibitors; actives 28% (n = 610); also: nearly all actives have a fitted effect of over 45% in size
# RECQ1 ADP FP = displaces ADP in a fluorescence polarization counter-screen for RECQ1 hits. shares compounds with RECQ1 inh-1. ADP fluorescence polarization displacement counterscreen. Potency, µM (titrated, usually from 228 µM), for inactives: at the highest dose activity change, negative = inhibition, hits mostly inhibitors. actives 27% (n = 530); also: nearly all actives have a fitted effect of over 45% in size
# RECQ1 inh-2 = confirmation of human RECQ1 helicase inhibitors | shares compounds with RECQ1 inh-1 | recombinant RECQ1 DNA unwinding, red fluorescence | Potency, µM (series often up to 119 µM), inactives show at the highest dose activity, negative = inhibition, hits mostly inhibitors | actives 15% (n = 1,100); also: nearly all actives have a fitted effect of over 50% in size
# * marks the source's active call; other numbers are inactive results; i = inactive; u = inconclusive; x = no result shown; [ ] = remark or other dose. Unless noted, calls follow the shape of the dose curve; as a rule, active = well fitted curve in the direction sought with a large enough effect; inconclusive = small, poorly fitted or top-dose-only effect, or another doubt; inactive = no such curve, though single readings can be large; an effect the other way counts as inactive or inconclusive. Unless noted, % is scaled to controls: 0 for no effect and ±100 for the full control effect; potency is read from the fitted curve at half-maximal effect.
SMILES,BLM inh,GCN5L2 inh,RECQ1 inh-1,APEX1 inh,KDM4E inh,TDP1 inh,RECQ1 inh-2,others
O=C1C=CC(=O)C(Cl)=C1,-16%,16µM*,20µM*,28µM*,x,x,x,RECQ1 inh conf=u;RECQ1 ADP FP=16µM*
C(CCOCC1CO1)COCC1CO1 (configuration not stated),x,x,7%,2%,x,14%,x,
ClCC(Cl)CCl,x,x,3%,5%,x,6%,x,
CCCCC(=O)Cl,x,x,-7%,1%,x,8%,x,
COc1cc2c(cc1OC)C(c1c(O)n(CCc3ccccc3)c(=S)[nH]c1=O)NCC2 (configuration not stated),-6%,-29%,u,0%,u,3%,u,
O=C(O)CCn1cc(C=C2C(=O)NC(=O)NC2=O)c(-c2cc3ccccc3oc2=O)n1,3%,-5%,21%,-8%,u,x,x,RECQ1 inh conf=15%;RECQ1 ADP FP=-3%
CNc1ccc2oc(C[C@H]3O[C@@]4(CC[C@H]3C)O[C@H]([C@H](C)C(=O)c3ccc[nH]3)[C@H](C)C[C@H]4C)nc2c1C(=O)O,-27%,u,u,-6%,u,17%,-11%,
O=c1[nH]c(=S)n(CCC2=CCCCC2)c(O)c1C=NCCCn1ccnc1,-8%,0%,u,16%,8%,9%,-19%,
O=C1C(=O)c2ccccc2-c2ccccc21,20µM*,0%,u,u,u,3%,10µM*,
O=C1CC(N2CC=C(c3ccccc3)CC2)C(=O)N1c1ccc(F)cc1 (configuration not stated),-7%,-10%,28µM*,-6%,u,8%,-24%,
CCCCCOC(=O)c1ccccc1C(=O)OCCCCC,x,x,-8%,3%,x,6%,x,
CNc1ccc2oc(C[C@@H]3OC4(CC[C@@H]3C)O[C@H]([C@@H](C)C(=O)c3ccc[nH]3)[C@H](C)C[C@H]4C)nc2c1C(=O)O (some centres not stated),x,25µM*,u,u,x,24%,9%,
Oc1ccc(C[C@H]2NCCc3cc(O)c(O)cc32)cc1O,-13%,0%,x,54%,x,x,x,
O=C(N/N=C/c1c(O)n(Cc2ccc(F)cc2)c(=O)[nH]c1=O)c1ccccc1,-5%,u,11%,-6%,u,7%,x,
CCC(C)N1C(=O)/C(=C\c2cnc(N(C)C)nc2)C(=O)NC1=S (configuration not stated),-5%,-14%,-14%,1%,-13%,0%,x,
c1c[nH]cn1,x,x,9%,14%,x,12%,x,
NCC[C@H](O)C(=O)N[C@@H]1C[C@H](N)[C@@H](O[C@H]2O[C@H](CN)[C@@H](O)[C@H](O)[C@H]2N)[C@H](O[C@@H]2O[C@H](CO)[C@@H](O)[C@H]2O)[C@H]1O,x,x,x,-1%[21 µM],x,x,x,
COc1c(C)cc(C(=O)C2CCCN(Cc3cnc(C)s3)C2)cc1C (configuration not stated),-4%,-3%,i,12%,-1%,x,x,

# High-throughput results: PubChem BioAssay, National Center for Advancing Translational Sciences (NCATS)
